Measurements published in the supplement of paper PMC3334620.
The full ranking holds about 33,000 sequences; the median of “E-score (-0.5 to 0.5)” is about -0.016, and the highest 2% start at about 0.31. The sample as a whole holds a higher share of the highest values than the screen did.

biological target: Cst6 (UniProt P40535); test: PBM E-score (8-mer binding enrichment) (E-score (-0.5 to 0.5)); higher = stronger / more preferred TF binding; conditions: protein concentration: 200 nM; construct: GST-DNA-binding domain
Chain of UniProt P40535 (P40535 whole entry, the tested form may be a part): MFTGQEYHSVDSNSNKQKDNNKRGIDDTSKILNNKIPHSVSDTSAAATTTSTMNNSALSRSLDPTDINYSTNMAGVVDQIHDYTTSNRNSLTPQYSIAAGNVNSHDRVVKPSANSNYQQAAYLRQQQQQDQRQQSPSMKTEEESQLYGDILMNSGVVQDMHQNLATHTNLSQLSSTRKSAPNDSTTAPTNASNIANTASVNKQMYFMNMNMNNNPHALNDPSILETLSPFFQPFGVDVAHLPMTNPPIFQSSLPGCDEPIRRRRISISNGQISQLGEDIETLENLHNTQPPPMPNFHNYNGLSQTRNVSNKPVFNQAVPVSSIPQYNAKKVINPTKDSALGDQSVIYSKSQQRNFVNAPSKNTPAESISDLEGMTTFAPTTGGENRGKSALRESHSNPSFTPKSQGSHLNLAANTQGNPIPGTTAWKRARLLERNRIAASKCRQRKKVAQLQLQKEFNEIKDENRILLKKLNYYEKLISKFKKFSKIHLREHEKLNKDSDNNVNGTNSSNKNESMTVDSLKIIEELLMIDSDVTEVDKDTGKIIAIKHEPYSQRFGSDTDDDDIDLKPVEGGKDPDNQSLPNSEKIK
Summary of the method: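 Using PURExpress in vitro transcription/translation, GST-tagged yeast transcription factors were made in full-length or DNA-binding-domain form. These were applied at about 100-200 nM to double-stranded universal all-10-mer Agilent arrays, and bound protein was detected with fluorescent anti-GST. Scans were normalised with masliner before the Universal PBM Analysis Suite assigned E-scores to ungapped eight-base words pooled with their reverse complements.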

Sequence | PBM E-score
TATGACAA | 0.25
CAAATAAC | 0.37
GTAAATAA | 0.176
AATCATGA | 0.338
ATAATCAG | 0.106
ATCACGTC | 0.286
CATTCGTC | 0.148
ACGTAAAG | 0.306
ATGTCAGG | 0.176
GGCGTACC | -0.19
ATTGACGC | 0.265
GCTCCGAA | -0.0443
TGACATCA | 0.496
AGGGCACC | -0.282
ATTCTGAC | 0.181
ACTCATTC | 0.103
ATATGACA | 0.304
CAGATGAC | 0.383
GGAGGCCA | -0.314
AGTATGAG | 0.0817
ATCATGCA | 0.109
GATTAATA | 0.261
GCACGTCA | 0.459
GTCTAGAC | -0.0977
TCGGCGCA | 0.071

Sequence | PBM E-score
ATCTCGTG | -0.0972
ATAATAAA | 0.325
AAATATGA | 0.239
ATCAAACA | 0.107
GCATCAGA | 0.159
CAGCCAAC | -0.13
CGAAGTCA | 0.0581
ATACGCAA | 0.283
ACGTACGC | 0.229
AATAATTC | 0.205
TAGGCAGA | 0.0434
CAATGCGA | 0.136
AGTCAACC | -0.219
GTTTGGTA | 0.213
CCTTGACC | -0.19
CACAGTGG | -0.124
AAGTCATC | 0.114
TACGTAGA | 0.224
ACAATGAT | 0.269
AGCCCCAC | -0.161
ACGCGTAA | 0.129
ATTGCGTA | 0.415
CCAAAAGA | 0.207
ATGTAACG | 0.235
GTACGTTA | 0.124

Sequence | PBM E-score
TTACGAAA | 0.284
AAGTACCT | -0.196
ATCGTCAA | 0.223
ATCAGTGA | 0.136
GGTGATGA | 0.362
TCATAACA | 0.311
ACGTACGT | 0.311
TCTCGTAA | 0.305
AATGCCGA | 0.041
GGTATGAC | 0.191
CTTACGCA | 0.249
GATCGGAC | -0.0973
AATGCACG | 0.0682
CCGTTGCG | 0.0674
ACAAGGCG | 0.223
ATGCATCG | -0.00649
AACCACCA | 0.00505
AATATATG | 0.171
ATCTTTAC | 0.162
ACTATATA | 0.316
AGTGACAA | 0.169
TATTAATA | 0.0736
AGTATATC | 0.0089
AAGTGAAG | -0.0822
GGGACGTA | 0.0851

Sequence | PBM E-score
AATTACGC | 0.331
ACGTAAAA | 0.354
AATCCATA | 0.0862
AGAATGAA | 0.207
GCGTCAGC | 0.15
AGTGGAGC | -0.165
ACCTTTGC | -0.095
CATTCCAG | -0.0492
AGCTGACC | -0.126
CTCATCAA | 0.134
CAACGGCA | 0.094
TAATATCA | 0.319
GTAATATA | 0.354
TAACGTCA | 0.489
CTTTAGGA | -0.0677
AAAATCGA | 0.106
CTACGCAA | 0.119
TACCGTCA | 0.345
CTCATGAG | 0.079
AGGGGTTC | -0.327
GAGGTGAA | -0.0049
AATTCGTC | 0.316
AAGACGTC | 0.28
CGCCCGCC | -0.129
ACTACGTA | 0.343

Sequence | PBM E-score
GTGACTCA | 0.228
AAACAGGT | 0.0221
AAAATTAT | 0.378
ACAAAAAT | 0.279
GCGTTATA | 0.0248
GGGACGCA | -0.173
GCATCACC | 0.231
GATCATCC | -0.0712
ACGTTAGG | 0.112
CCCATGAC | 0.336
CGTAATTA | 0.362
CGGTGCAA | -0.202
TAGCGTCA | 0.399
CAACGTCG | 0.0638
CATTTCAA | 0.222
TATTAAAA | 0.323
GTATAATA | 0.288
AAGATGTA | 0.169
GGATGACA | 0.287
CAGGCCAA | -0.178
GACGTGAC | 0.394
AGTACTGC | -0.173
CATGCATG | 0.0335
TCGCGCGA | 0.169
AAGTCTTG | -0.0973

Sequence | PBM E-score
AGACGCAT | -0.0757
CTACCACA | -0.155
CAGTGACC | -0.0895
ATGTAATG | 0.394
ATAATAAT | 0.238
GAACCGCC | -0.092
CATAGTAA | 0.313
CCACCTAA | -0.0425
GTTTAATA | 0.202
AAATAAAG | 0.104
AGCGCGGC | 0.115
CGTAATGC | 0.365
AGTGACCA | -0.105
TCAACCCA | -0.0214
GTGCTTAA | 0.0338
GATGATGC | 0.328
CCGGTAGA | -0.132
ATAATTAT | 0.342
GCAGTGAC | 0.17
TCATTGCA | 0.321
CTCGCATC | 0.00499
GCGTAACC | 0.14
CTAGATTC | -0.0987
CTGAAACA | -0.0169
CGTCAGAG | 0.365

Sequence | PBM E-score
CGTAATAG | 0.318
AGTACGTA | 0.267
CTCCAGAC | -0.158
GTCATACA | 0.317
ATAGTCGA | 0.168
CGACAACA | 0.243
ATAAATTA | 0.373
GCATCGAA | -0.0745
CAAACTTG | -0.0352
CCTACGTA | 0.297
CGTCACCA | 0.484
CTGTCGCA | -0.146
ACGGCTCG | 0.312
ATGCCTCG | 0.317
ATAGCTAT | -0.0877
CAAACGTC | 0.137
AATCATCA | 0.308
GGCGTCAC | 0.431
CATGACAA | 0.14
TAATGTCA | 0.356
CGGCGCCC | 0.143
ACGTAAAT | 0.385
ATTATGAG | 0.22
CTCAATGA | 0.14
CTCAAAAC | 0.175

Sequence | PBM E-score
CCGCCGGA | -0.149
ACTCACGA | -0.053
AGTGACAC | 0.274
CATATATA | 0.272
AGTCGTAT | -0.0183
TATAAATA | 0.294
GGCATCAC | 0.227
CATACGCC | 0.156
ATCATCTA | 0.151
CTACGTGA | 0.0384
CTCATACA | 0.116
ATACGGCA | 0.394
AAAGCGCC | 0.113
ATTCCCGG | 0.041
TTAGGCAA | -0.00879
GAATATAA | 0.111
AATAAGAG | 0.055
TGCTGACA | 0.0293
GGGATTTA | 0.00892
AAGATGAG | -0.0416
GTAATCAC | 0.225
ATAAGCTC | -0.0286
GATAACCA | -0.0596
CTGTCACC | 0.0496
GGACGGAA | -0.119

Sequence | PBM E-score
TGACGGAA | 0.432
AATCATAC | 0.239
CATCTATA | 0.162
GGACGGGA | -0.285
CTGGCGTC | -0.0408
GCCGCACC | 0.226
TATATAAA | 0.298
GAACGTAA | 0.277
TAGTGATA | 0.088
CGGCGCGA | 0.35
GATCATCA | 0.163
GACGCATC | 0.0635
GGAATGAC | 0.255
ATGAGCCG | 0.0382
ACGCCGCG | 0.302
TACACAAA | 0.311
CTTTGTTC | 0.126
GTAAGTCA | 0.132
AACACAAA | 0.0222
GGTTCTAC | -0.204
CATATGAG | 0.0643
TATAAGAA | 0.125
CCGTAAGA | -0.0536
ATTGCTCA | 0.192
ATGATGTC | 0.478

Sequence | PBM E-score
ATGATTAG | 0.158
CACCTCGA | 0.119
CCACCTCA | -0.114
ATCAATGA | 0.35
AACTCGAG | -0.0652
ATTACCTG | 0.14
CATCAAGG | -0.0962
ATAAGTAA | 0.164
CGACGTAC | 0.139
AATGACAC | 0.273
GTTGGACA | -0.0168
GTGATGAA | 0.154
CTAGTGCC | -0.125
ACATCAGG | 0.163
CCTCATTC | -0.0459
CTGCCGTC | 0.0959
CAATGATC | 0.095
CTGATGAA | 0.0772
CATAATTC | 0.203
AATGACCT | 0.25
ATAATGAG | 0.0695
AAACGTAT | 0.276
CGCGTCAA | 0.211
TCGAAGCA | -0.0376
CGTACGCC | 0.111

Sequence | PBM E-score
TCACGTGA | 0.1
GACGTCCC | 0.016
ATCATATA | 0.299
GATAGCGC | -0.152
AAATTCGG | 0.0235
GAAACCTA | -0.148
AATGACCG | 0.178
GATGATCC | 0.00428
GACCAAAC | 0.0333
AGGACGTA | -0.126
CTGCATCC | -0.101
ATGATCAT | 0.198
GTCACTCA | 0.315
ACACTACT | 0.0264
ATTCCGCG | 0.129
CTGACGTC | 0.482
TCAGCGCA | -0.176
GTTGTTCA | 0.0498
ATAATGGA | 0.109
ACACGGCT | 0.266
TACTGGCA | -0.0625
ATCATTAC | 0.375
ACCTCTCA | -0.0889
CCGCAACA | 0.113
CACCCCGG | -0.19

Sequence | PBM E-score
ACGCCGAA | 0.0504
CGCATCCC | -0.216
TATCATAA | 0.144
TCGTATCA | 0.127
GCGCGTAA | 0.224
CCACGTCA | 0.472
CGGAGAGC | -0.0924
AGGCGTCA | 0.256
CGAAAAGA | 0.313
ATTATATA | 0.239
ATGACGAC | 0.431
TCACAGAA | 0.133
CGTATGAA | 0.319
AATTAATT | 0.311
CTTATAAA | 0.138
ACTCCTTC | -0.234
GGGCTGTA | -0.256
CTCATCTA | -0.113
TATGATAA | 0.251
ACAGAGAT | 0.178
AATGATGT | 0.41
AGTATGAA | 0.0821
CTGACCTC | 0.0456
GGGTACCC | -0.239
CCGCGTCA | 0.34

Sequence | PBM E-score
AGGATCAG | -0.266
ATACCATC | 0.00666
CCGTCAGC | 0.0302
CGGCTGGC | -0.28
ACTAAGAG | -0.0881
CGTTGTCC | 0.126
AGGCGGCA | 0.119
ACTGCAGA | -0.0111
AGTCATCA | 0.0814
GGACGTAC | -0.065
AAACGTCA | 0.463
CTTCGTCA | 0.336
CTCACGGC | 0.105
AGAGGATC | -0.18
GAAATGAA | 0.237
TGCATCAA | 0.154
CGTCTCGA | 0.143
AGTCATTA | 0.0194
CAACGCCG | 0.191
AGCCGCGC | 0.18
AAACCATG | -0.0483
CAGTCACC | -0.113
CATAAGCA | -0.0945
TCGCCAGA | -0.0255
AGTTGACC | -0.114

Sequence | PBM E-score
AGGGCATA | 0.0409
CTCAGTAC | -0.0935
CATCATAG | 0.326
AATGATGG | 0.186
ATTACGCA | 0.398
GTAATTAC | 0.287
ACATTAAA | 0.198
AAACGTTG | -0.106
CAATATAC | -0.0952
AAAGCCCA | 6e-05
AAGATTAC | 0.127
GCAACCCA | -0.0438
GCATAATA | 0.227
CAGCCTTA | -0.254
AGGATGTG | -0.232
CACGGCAA | 0.302
AGTCCCCC | -0.43
AATTACGT | 0.462
CAGACCCC | -0.316
TCTTGCCA | -0.0736
CTAAGACA | 0.0903
TGGTGACA | 0.378
GAAAATTA | 0.195
TATTACGA | 0.283
